66 compounds from ChEMBL document CHEMBL4513216, “Probing the Open Global Health Chemical Diversity Library for Multistage-Active Starting Points for Next-Generation Antimalarials” (ACS Infect Dis, 2020) can be followed below.

Among all 68,000 compounds or so, about 2,700 (4%) showed an effect of 50% or more. The sample holds strong results, similar compounds and a random draw of the others, so the mix is not that of the screen.

This test concerns Plasmodium berghei. In words: Screen against P. berghei liver stage (PbLuc), transformed with Luciferase, at 2uM. The settings on record: tested at 2 uM. It is filed as functional, HepG2.
Regarding `Cc1nonc1CN(C)Cc1c[nH]nc1-c1ccc(F)cc1F`, the INHIBITION came to 2.59%.
Under `O=C(CC1CCCC1)NCCNCc1cccc2c1OCCO2` stands 30.57%.
Turning to `Cn1cnc2cc(C(=O)N3CCN(CCO)[C@@H]4CS(=O)(=O)C[C@@H]43)ccc21`, the INHIBITION turned out to be 55.36%.
In the case of `CNC(=O)CN1C(=O)CCC12CCCN(Cc1ccccc1F)C2` (stereo unspecified), the INHIBITION was -12.98%.
Consider `CC(C)CCS(=O)(=O)N1CCCC(c2nncn2C(C)C)C1` (stereo unspecified), for which the INHIBITION is recorded as -108.93%.
The same measure for `CN(CC(F)(F)F)C(=O)Cn1cc(NC(=O)C(C)(C)C)cn1`: -48.48%; for `COC(=O)c1ccc(/C=C/c2ncc(C(=O)O)s2)cc1`: -39.34%; for `CO[C@H]1CC[C@H]2[C@H]1OCCN2C(=O)C1=CCCC1`: 28.81%.
The same measure for `Cc1ccc(C(O)CNC(=O)Nc2cc(C)nn2C)cc1` (stereo unspecified): -15.64%.
Under `COc1cccc2ccc(CN3CCN(c4ncccn4)CC3)nc12` stands 38.8%; under `COCCNC(=O)C1(c2ccccc2C)CCOCC1`, -88.54%.
Consider `COCCN1CCCC(c2cncc(Oc3ccccc3OC)n2)C1` (stereo unspecified), for which the INHIBITION worked out at 41.56%.
Under `Clc1cnccc1NCc1cccc(COC2CCOCC2)c1` stands 68.73%; under `CO[C@H]1CN(C(=O)c2ccc3oc(C)cc3c2)CC[C@@]12CCCO2`, 27.16%; under `Cc1cnn(C2CCCN(C(=O)c3ccn(C)c(=O)c3)C2)c1` (stereo unspecified), 16.51%.
The same measure for `COCCC(=O)N1CCC(C(=O)c2cc(C)cnc2N)CC1`: 41.56%.
Under `Cc1n[nH]cc1CNC(=O)CCCc1cccs1` stands 20.86%; under `COc1cc(Cl)c(NC(=O)NCCn2cccc2)cc1OC`, -23.44%.
For `Cc1ccc(-c2cc(CNC(=O)N3CCC(O)CC3)on2)cc1`, the INHIBITION is recorded as -5.7%.
Under `COc1c(CNC2CCC(O)CC2)c(C(C)C)nn1C` (stereo unspecified) stands 11.2%; under `Cc1nnc2n1CCN(Cc1csc(-c3cnn(C)c3)n1)C2`, 57.34%.
Take `CCC(=O)N1CCCC(c2cc(Nc3ncccn3)nc(C)n2)C1` (stereo unspecified): the INHIBITION is 11.08%.
With `COCCn1cc(NC(=O)NCC(c2cccc(F)c2)N(C)C)cn1` (stereo unspecified), the INHIBITION is 45.57%.
Turning to `CCC(C)NC(=O)c1cc(S(N)(=O)=O)c(Br)s1` (stereo unspecified), the INHIBITION is on record as -70.18%.
The same measure for `CCc1nnsc1C(=O)NC1CCN(CCOc2ccc(Br)cc2)CC1`: 62.51%; for `Cn1nc(C2CCNCC2)c2c(C(=O)NC3CC3)cc(C3CC3)nc21`: 40.28%; for `Cc1ccc(-c2cc(CS(=O)(=O)NC3CCCNC3=O)on2)cc1` (stereo unspecified): 42.79%.
With `Cc1cnn(C2CCCN(C(=O)c3ccnc(N(C)C)c3)C2)c1` (stereo unspecified), the INHIBITION was -21.91%.
The same measure for `Cc1noc(C(C)C)c1C(=O)NCc1cccc(N(C)C)c1`: -57.97%; for `CN(CCc1cccs1)C(=O)Nc1cccc(S(C)(=O)=O)c1`: -7.16%; for `Cc1cc(C)n(CC2CCCN2C(=O)c2cccc3c2OCCO3)n1` (stereo unspecified): 50.75%.
Take `CNc1oc(COc2ccc3c(c2)OCO3)nc1C#N`: the INHIBITION was -6.53%.
The same measure for `C=C(C)COc1ccccc1CN1CCCC(C(=O)NCCCO)C1` (stereo unspecified): -25.95%; for `O=C(c1ccccn1)N1C[C@H]2CC[C@@H](C1)N(C(=O)CCN1CCCC1)C2`: -49.63%.
The same measure for `CCS(=O)(=O)N1C[C@H](c2nc(C)no2)C[C@H]2OCC[C@H]21`: 63.23%; for `Cc1cnc(C(=O)N2CCCC(n3cncn3)C2)cn1` (stereo unspecified): -43.79%.
Under `CCC(CO)N(Cc1ccccn1)C(=O)c1ccc(C)c(Cl)c1` (stereo unspecified) stands 42.48%.
Turning to `CC(C)c1nnc2n1CCN(C(=O)c1ccc(CN(C)C)cc1)C2`, the INHIBITION is given as 50.72%.
The same measure for `CN1CC2(CCN(C(=O)c3ccc4c(=O)n(C)cnc4c3)C2)OC1=O` (stereo unspecified): 52.03%.
The same measure for `CC(C)C(NC(=O)c1ccc(Cl)cc1Cl)C(=O)Nc1ccn(C)n1` (stereo unspecified): 42.76%; for `CC(=O)N1CCCn2nc(CNS(=O)(=O)N3CCC(C)CC3)cc2C1`: 47.62%; for `CC(C)N(C)[C@@H]1CCN(c2ncccn2)[C@H]1Cc1ccncc1`: 11.9%.
Under `O=C(NCCCO)c1cc(-c2cc[nH]n2)n2ccccc12` stands -50.4%; under `O=C1[C@H]2CN(C3CCOCC3)C[C@H]2CN1Cc1cccc(F)c1`, 66.67%.
As for `CCCc1cc(CNC2CCN(c3cc(C)nc(N)n3)CC2)on1`, the INHIBITION was -13.81%.
The same measure for `CCCc1nnc(NC2CCN(C3CCOCC3)CC2)o1`: 45.66%; for `Cc1csc(C2CCCN(C(=O)c3c[nH]c(C)n3)C2)n1` (stereo unspecified): -92.68%; for `O=C(NCCCN1CCOCC1)c1ccnc(OCc2ccccc2)c1`: -47.27%.
The same measure for `COCCOc1ccccc1C(=O)N1CCCCC1c1nccs1` (stereo unspecified): 45.75%; for `c1cc(CN2CCOCC3(CCN(CC4CCOCC4)CC3)C2)ccn1`: 26.76%; for `O=C(Cn1cnc(-c2cccs2)cc1=O)Nc1cccnc1`: -8.7%.
Under `CCOCC(O)CN1CCN(C(=O)c2cc(Cl)ccc2F)CC1` (stereo unspecified) stands 15.08%.
For `Cc1ccc(F)cc1NC(=O)NCC(C)N1CCOCC1` (stereo unspecified), the INHIBITION is -0.54%.
Under `COCCNC(=O)Cn1c(C)cc2nc(SC)n(CC(C)C)c(=O)c21` stands -24.15%; under `O=C(N1CCOCC1)N1CCc2[nH]nc(COc3cccc(Cl)c3)c2C1`, 5.04%.
In the case of `COCCNC(=O)C(C)n1nc(-c2ccco2)cc(N)c1=O` (stereo unspecified), the INHIBITION was 54.2%.
The same measure for `COc1ccccc1OC1(C(=O)O)CCN(c2nccnc2C)CC1`: 1.34%.
Under `COc1cccc(C2c3c(n[nH]c3C)N=C3COC(=O)C32)c1OC` (stereo unspecified) stands -35.07%; under `CCN(CC)C(CNC(=O)c1ccnc(N(C)C)c1)c1ccsc1` (stereo unspecified), 86.89%; under `CC(C)c1noc(CCCC(=O)N2CCN(Cc3cccnc3)CC2)n1`, 26.06%.
Under `Clc1ccc(C2(CNC3=NCCN3)CCCCC2)cc1` stands 35.46%; under `Cc1occc1CNC(=O)C1(C)CCCN(C(=O)c2ccccc2)C1` (stereo unspecified), 52.08%; under `NC(=O)c1cc(-n2cc(-c3cccc(C(=O)O)c3)cn2)cs1`, 29.13%.
On to `COC1(CNC(=O)c2ccoc2)CCSC1` (stereo unspecified), for which the INHIBITION is given as 28.5%.
The same measure for `COc1cccc(CC(=O)N2CCC(NCc3c[nH]nc3C)CC2)c1`: 55.06%.
The same measure for `CCc1n[nH]c(C(=O)NCCn2nccc2C)c1C`: 20.71%.
